Potency and activity change, negative = inhibition data for six compounds are collected here from PubChem BioAssay (NCATS).

For experiment [1], the system named is Zika virus NS2B-NS3 protease. The experiment in a line: Primary screen GU AMC qHTS for Zika virus inhibitors (AID 1347154).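 Further: 0% = no-inhibitor control and -100% = no-enzyme control; nearly all actives have a fitted effect of over 70% in size.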 Summed up:
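Unlinked Zika NS2B hydrophilic domain/NS3 protease domain noncovalent complex (25 nM final) in 10 mM Tris-HCl pH 8.0, 0.01% Tween 20, with AMC peptide substrate. Fluorescence (ex 340, em 450 nm) change over 15 min, room temperature; percent inhibition fitted to 4-parameter Hill equation.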

A short description of experiment [2]: Primary qHTS for small molecule stabilizers of the endoplasmic reticulum resident proteome: Secreted ER Calcium Modulated Protein (SERCaMP) assay (AID 1508630). Further: on the % scale 0 is the no-effect control and ±100 the full control effect. An outline of the steps:
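The SH-SY5Y reporter protocol was run at 3 concentrations up to 38.3 uM (primary) or 11 concentrations (follow-up): 16 h compound, 100 nM thapsigargin for 4 h, then extracellular luciferase luminescence.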
For orientation: In qHTS, concentration-response curves come from the screen itself.

The structures appear in SMILES notation. Results filed as inconclusive are left out. A number with no mark means an inactive call. The source made the active and inactive calls. The call rests on the fitted dose curve; in most records, active means well fitted curve in the direction sought with a large enough effect; inconclusive means small, poorly fitted or top-dose-only effect, or another doubt; inactive means no such curve, though single readings can be large; an effect the other way counts as inactive or inconclusive.

Turning to `CC(Cc1cccc(C(F)(F)F)c1)NCCCc1ccccc1` (configuration not stated), the Potency entry in experiment [1] and in experiment [2] was “inactive” in each case.
As for `CC(C)(C)NC[C@H](O)COc1cccc2[nH]c(C#N)cc12`, the Potency result in experiment [1] and in experiment [2] was “inactive” each time.
For the compound `Clc1ccc(C2CC3CCC2N3)cn1` (configuration not stated), the Potency result in experiment [1] and in experiment [2] was “inactive” each time.
As to `CC(C)C[C@H](NC(=O)[C@H](Cc1ccccc1)NC(=O)CNC(=O)[C@@H](NC(=O)[C@@H](N)Cc1ccc(O)cc1)[C@H](C)O)C(=O)N[C@H](C(=O)O)[C@H](C)O`, the activity change, negative = inhibition is 4.9% [at 6.83 µM] in experiment [1] and -27.9% [at 3.88 µM] in experiment [2].
As for `C/C=C1/C[N@@+]2(C)CC[C@]34C(=C(C=O)[C@H]1C[C@H]32)Nc1ccccc14`, the Potency result in experiment [1] and in experiment [2] was “inactive” in each case.
As to `CCCCCCCCCCCCCCCCOC[C@@H](O)COP(=O)([O-])OCC[N+](C)(C)C`, the activity change, negative = inhibition in experiment [1] is 3.47% [at 6.83 µM]; in experiment [2], 13.1% [at 3.88 µM].
